The panel holds about 83,000 compounds, 20% with a hit somewhere; the sample as a whole holds those more often.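 Interpretation: 100, growth as untreated; towards 0, rising growth inhibition; 0, no net growth; 0 to -100, cell death. Compounds scoring below 10 were considered active.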 A number with no mark means an inactive call. The source made the active and inactive calls.
Columns and labels:
Assay in all cases: NCI-60 one-dose screen, 48 h (100 = growth as untreated, 0 = no growth, -100 = all killed)
Settings in all cases: 10 µM unless noted
[1] = system: DU-145 prostate
[2] = system: K-562 leukemia
[3] = system: MALME-3M melanoma
[4] = system: MDA-MB-231 breast
[5] = system: RXF 393 renal
[6] = system: SF-268 CNS
[7] = system: SF-295 CNS
[8] = system: SF-539 CNS
[9] = system: UACC-257 melanoma
[10] = system: HCT-15 colon
[11] = system: HT29 colon
[12] = system: SNB-75 CNS
[13] = system: SNB-19 CNS
[14] = system: U251 CNS
[15] = system: PC-3 prostate
[16] = system: SK-MEL-5 melanoma
[17] = system: UACC-62 melanoma
[18] = system: LOX IMVI melanoma
[19] = system: SK-MEL-28 melanoma

Row | SMILES | growth [1] | growth [2] | growth [3] | growth [4] | growth [5] | growth [6] | growth [7] | growth [8] | growth [9] | growth [10] | growth [11] | growth [12] | growth [13] | growth [14] | growth [15] | growth [16] | growth [17] | growth [18] | growth [19]
1 | C#C[C@]1(O)CC[C@H]2[C@@H]3CC=C4c5sc(N=C(N)N)nc5CC[C@]4(C)[C@H]3CC[C@@]21C | 8.62% (active) | -21.1% (active) | -76.2% (active) | -45.4% (active) | -56.6% (active) | -15% (active) | -56.2% (active) | -81.3% (active) | -44.8% (active) | -60.8% (active) | -0.997% (active) | -60.5% (active) | 18.9% | -14.9% (active) | 0.258% (active) | -94.9% (active) | -51.7% (active) | -64.4% (active) | -68.8% (active)
2 | Cc1nc(C)c(-c2nn3c(-c4cccc(F)c4)nnc3s2)s1 | 102% | 70.4% | 111% | 107% | 96.3% | 97.6% | 100% | 104% | 92.4% | 101% | 86.6% | 113% | 93.6% | 93.5% | 89.3% | 92.8% | 96% | 99.9% | 119%
3 | COc1cc(/C=C/C(=O)c2cccc(-n3cc(-c4ccccc4)[nH]c3=O)c2)cc(OC)c1OC | 7.58% (active) | 5.48% (active) | 2.69% (active) | 5.03% (active) | -69.7% (active) | 17.7% | 51% | -88.8% (active) | -13.2% (active) | 0.0594% (active) | -72% (active) | 34.2% | 20.2% | -78.6% (active) | 7.64% (active) | -90.1% (active) | -86.3% (active) | -85.2% (active) | -48.4% (active)
4 | CCC(O)(C(c1ccccc1)c1ccccn1)C(c1ccccc1)c1ccccn1 (centres undefined) | 103% | 101% | 94.4% | 120% | 118% | 95.3% | 122% | 92.1% | 112% | 103% | 102% | 99.4% | 108% | 107% | 97.4% | 106% | 113% | 98% | 107%
5 | COc1ccc(-c2cn(-c3cccc(C(=O)/C=C/c4cc(OC)c(OC)c(OC)c4)c3)c(=O)[nH]2)cc1 | 1.51% (active) | 0.142% (active) | 66.2% | 19.4% | -52.8% (active) | 20.1% | 26.4% | -89.1% (active) | 22.8% | 3.15% (active) | -67.1% (active) | 49.6% | 34.2% | -51.8% (active) | 20.6% | -54% (active) | -42.8% (active) | -68% (active) | -33.9% (active)
6 | Clc1ccc(-c2cn(-c3ccccc3)c(-c3ccccc3)n2)cc1 | 93.9% | 18.4% | 111% | 98.9% | 132% | 96.9% | 98.8% | 102% | 173% | 79.4% | 85.3% | 87.7% | 79.1% | 78.2% | 59.4% | 85.9% | 92.2% | 95.8% | 93.8%
7 | CC1(C)N=C(N)N=C(N)N1c1ccc(Cl)c(Cl)c1 | 46.5% | 23.6% | 67.8% | 68.4% | 61.4% | 42.9% | 17.2% | 13.4% | 55.6% | 30.6% | 36.2% | 71.2% | 40.3% | 30.1% | 38.3% | 25.2% | 27.4% | 18.8% | 78.6%
8 | COc1ccc(C2CC(c3ccc4ccccc4c3)=NN2c2nc(O)c(C3=c4cc(Cl)ccc4=NC3=O)s2)cc1 (centres undefined) | -20.7% (active) | -27.2% (active) | -54.3% (active) | -38.6% (active) | -67.3% (active) | -33.6% (active) | -61.9% (active) | -52.5% (active) | -50.8% (active) | -33.4% (active) | -46.5% (active) | -51.5% (active) | 3.08% (active) | -94.6% (active) | -44.4% (active) | -95.2% (active) | -46.5% (active) | -75.7% (active) | -18.8% (active)
9 | C[C@@H]1C(=O)N(C[C@H](Cc2ccccc2)NC(=O)OCc2ccccc2)[C@]1(Cc1ccccc1)C(=O)OC(C)(C)C | 87.1% | 40.5% | 79.5% | 66.4% | 71.2% | 65.7% | 69.6% | 87.1% | 66.1% | 62.9% | 56.3% | 68.7% | 71.7% | 63.2% | 27.5% | 58.8% | 51.9% | 73.3% | 85.3%
10 | CC1=NN(c2cccc(Cl)c2)C(=O)/C1=C\c1cn(CC(O)CN2CCCCC2)c2ccccc12 (centres undefined) | 96.7% | 28.9% | 32.9% | 41.4% | 67.1% | 72.6% | 62.4% | 96.1% | -82.1% (active) | 36.8% | -57.3% (active) | 87.2% | 84.2% | 36.5% | 62.3% | 55.5% | -47.4% (active) | 11% | -28.1% (active)
11 | Fc1ccc(Nc2nc3nonc3nc2Nc2ccc(F)cc2)cc1 | 23.8% | 9% (active) | 1.97% (active) | -20.5% (active) | 9.9% (active) | 18.5% | -20.7% (active) | -7.76% (active) | -13.5% (active) | 6.25% (active) | 2.83% (active) | -12.9% (active) | 23% | -6.58% (active) | 1.43% (active) | -46.4% (active) | 3.98% (active) | 2.74% (active) | 4.39% (active)
12 | COc1cc(C(=O)/C=C/c2c(C(F)(F)F)nc3ccccn23)cc(OC)c1OC | -25.8% (active) | -9.61% (active) | 7.53% (active) | 13.9% | -68.8% (active) | -36.1% (active) | -14.9% (active) | -92.8% (active) | -9.93% (active) | -44.2% (active) | -56.5% (active) | 1.22% (active) | 14.6% | -60.2% (active) | 7.45% (active) | -95.2% (active) | -75.6% (active) | -79.8% (active) | -65.2% (active)
13 | CCCCCCCCCCCCCCCCCC1=NCCN1C(=O)OCCO | -3.11% (active) | 1.39% (active) | 94% | -25.6% (active) | 49.8% | 31.4% | 23.3% | -25.7% (active) | 62.9% | -8.42% (active) | -47.6% (active) | 45.1% | 75.9% | -46% (active) | 28.4% | 80.3% | 59.6% | 27.8% | 61.3%
14 | O=C(Nc1cccc2[nH]c(C(F)(F)F)nc12)c1cc(Cl)ccc1Cl | 53.7% | 19.8% | 16.1% | 40.6% | 41.1% | 44.6% | 29.2% | 52.9% | 28.7% | 29.2% | 52.1% | 75.6% | 32.3% | 15.8% | 15.5% | -47.5% (active) | 20.5% | 38.1% | 44.3%
15 | Cc1ccc(S(=O)(=O)NN/C(N)=N\S(=O)(=O)c2cc(C)c(Cl)cc2SCc2ccccc2)cc1 | 115% | 57.8% | 76.1% | 92.5% | 8.06% (active) | 102% | 95% | 73.9% | 97.3% | 109% | 107% | 68.3% | 86.9% | 83.9% | 71.6% | 104% | 84.3% | 92% | 94.3%
16 | Cc1nc(Nc2ccc(NC(=S)Nc3ccccc3)cc2)nc2nc(Nc3cccc(Cl)c3)[nH]c(=O)c12 | 123% | 71.8% | 120% | 84.7% | -12.9% (active) | 104% | 116% | 67.5% | 98.9% | 98.2% | 114% | 84.7% | 102% | 92% | 93.1% | 102% | 102% | 92% | 93.2%

From PubChem BioAssay (NCI)
